Measured values: PubChem BioAssay (NCI)
This is part of a sample that, as a whole, favours compounds with a hit. Of some 83,000 tested, about 20% had one in any assay.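 Compound tested at a single concentration for 48 hours in 96-well plates; a percent growth value below 10 was scored as active.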 Values without a mark were called inactive. Active and inactive are the calls of the source.

The compounds below were run on OVCAR-5 ovarian (assay: NCI-60 one-dose screen, 48 h (100 = growth as untreated, 0 = no growth, -100 = all killed)). Conditions: 10 µM unless noted.

Compound	growth
N[C@@H](CCCCNCC(=O)O)C(=O)O	102%
CC(CCc1ccc(Cl)c(Cl)c1)NCc1ccc(C(C)(C)C)cc1 (stereo not drawn)	91.3%
O=Cc1ccc(O)c2ncccc12	50.3%
CCCCOc1nc2ccccc2cc1C1CNC(=O)c2ccccc2N1 (stereo not drawn)	55.3%
COc1ccc2occ(C3=C(c4c[nH]c5ccccc45)C(=O)N(O)C3=O)c2c1	104%
N#CC1=C(NC=O)Oc2c(ccc3ccccc23)C1c1ccccc1 (stereo not drawn)	88.9%
Fc1c[c-]c(-c2ccccn2)c(F)c1.[CH3-].[Pt+2].c1ccc(P(C[PH+](c2ccccc2)c2ccccc2)c2ccccc2)cc1	-34.5% (active)
N=C1C(c2nc(-c3ccc(Br)cc3)cs2)=C(O)CN1CC1CCCO1 (stereo not drawn)	89.2%
NS(=O)(=O)c1cnccc1Sc1ccncc1S(N)(=O)=O	101%
N#Cc1c(-c2ccccn2)[nH]c(=S)[nH]c1=O	94.6%

What follows are compounds tested on OVCAR-4 ovarian in the same assay as above. Conditions: 10 µM unless noted.

Compound	growth
c1c[nH]c(CNC2CCCCC2)c1	111%
COc1ccc2c(c1)CCCN2c1c2ccccc2nc2ccccc12	30.4%
CC/C=C/C/C=C/C/C=C/C/C=C/C/C=C/C/C=C/CCC(=O)Nc1ccn([C@@H]2O[C@H](CO)[C@@H](O)C2(F)F)c(=O)n1	73.8%
Cc1ccc2nc(NC(=O)CSc3nc(-c4ccccc4)c(C#N)c(=O)n3Cc3ccccc3)sc2c1	92.8%
NNC(=O)c1nc(N)n(-c2ccc(S(N)(=O)=O)cc2)n1	100%
O=C(CC(SCc1ccccc1)c1ccccc1)c1ccccc1 (stereo not drawn)	90%
COC1=C(OC)C(=O)C(OC)=C(OC)C1=O	42.1%
COC(=O)CCC1=C(C)C2=NC1=CC1=NC(=CC3=NC(=Cc4[nH]c(/c(=C(/C)O)c4C)=C2)C(C(C)=O)=C3C)C(C)=C1CCC(=O)OC	107%
CC1=CN2C(=O)C3C4=C(CCCC4)SC3N=C2CN1c1c(C)cccc1C (stereo not drawn)	93.3%
O=C(Nc1cccc(Oc2nnc(Cl)c3ccccc23)c1)Nc1ccc(Cl)c(C(F)(F)F)c1	2% (active)
CN1CCN(CCCOc2ccc3nc(Nc4ccc(F)c(F)c4)ccc3c2)CC1	51.2%
COc1ccccc1NC(=O)N/C(N)=N/c1nc2ccccc2s1	50.7%
Cc1ccc(Nc2nc(N)nc(CSCC(=O)NN)n2)cc1	93.7%
CC1CC(C(C)(C)C)C(=O)C(C(C)(C)C)C1 (stereo not drawn)	119%
O=C(O)c1ccc2c(c1Cl)C(=O)c1ccccc1C2=O	81.3%
N=c1sc(Cc2ccc(Cl)cc2)cn1CC(=O)c1ccc(F)cc1	69%
CCCCn1c(=O)c2c(nc3n2CCCN3CCc2ccc(OCC(=O)NCCN(CC)CC)cc2)n(CCCC)c1=O	52.3%
COc1ccc(NC(=O)c2nc(-c3cc(OC)c(OC)c(OC)c3)n(-c3cccc4ccccc34)n2)cc1OC	45.5%
O=C1CCc2c(sc3[nH]c(=S)n(-c4ccc(OC(F)(F)F)cc4)c(=O)c23)C1	17.1%
C[C@@]1(CCC#N)[C@H]2CC[C@@H]3[C@H]4[C@H](C(=O)/C=C/c5cccnc5)CC[C@]4(C#N)CC[C@@]3(C)[C@]2(C)CC[C@H]1C(=O)/C=C/c1cccnc1	69.1%
Cc1c(C)c2c(c(C)c1OCC(=O)O)CC[C@@](C)(CCC[C@@H](C)CCC[C@@H](C)CCCC(C)C)O2	45.9% [50 µM]
O=C(NCCCNc1cc(-c2cn(-c3ccccc3)nc2-c2cccc(O)c2)ccn1)c1ccc(F)cc1	39.8%
Cn1c(-c2c(N)n(Cc3ccc(C(F)(F)F)cc3)c3nc(C#N)c(C#N)nc23)nc2ccccc21	22.6%
Nc1nc(N)c2c(n1)NC(c1ccccc1)C1CCc3ccccc3C1=N2 (stereo not drawn)	27.3%
COc1ccc2[nH]c(O)c(/C=c3/cc4c(c(-c5cc(OC)c(OC)c(OC)c5)n3)=Nc3ccccc3-4)c2c1	64.8%
CCOC(=O)c1c2ncccc2n2c(=O)n(-c3ccccc3C)nnc12	90.2%
COc1cccc(C(=O)NCCCNc2cc(-c3cn(-c4ccccc4)nc3-c3cccc(OC)c3)ccn2)c1	37.9%
N[C@@H](CCCCNCC(=O)O)C(=O)O	101%
